Laboratory results from PubChem BioAssay (NCATS).
Results filed as inconclusive are left out. Calls of active or inactive are those of the source. Unless noted, the call rests on the fitted dose curve.

Tests used:
[1] = Inducers of the Endoplasmic Reticulum Stress Response (ERSR) in human glioma: Validation (AID 504836; active means well fitted curve in the direction sought with a large enough effect; an effect the other way counts as inactive or inconclusive; further: 0% is about no effect)
Method in brief: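 Stably transfected U87-MG human glioma cells carrying a GRP78-based luminescent sensor were seeded at 1000 cells/well, pin-dosed with compounds and incubated 16 h. Luciferase reagent was then added, and end-point luminescence was read after 10 min at room temperature.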

[2] = biological target: Ubiquitin carboxyl-terminal hydrolase 1 (Homo sapiens) (UniProt O94782); test: Inhibitors of USP1/UAF1: Pilot qHTS (AID 504865; active means well fitted curve in the direction sought with a large enough effect; an effect the other way counts as inactive or inconclusive;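 further: rhodamine fluorescence freed from ubiquitin-rhodamine substrate followed over time; top concentration of the series differs between compounds; on the % scale 0 is the no-effect control and ±100 the full control effect; nearly all actives have a fitted effect of over 35% in size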)
Ubiquitin carboxyl-terminal hydrolase 1 (Homo sapiens), sequence (O94782 whole entry, looked up): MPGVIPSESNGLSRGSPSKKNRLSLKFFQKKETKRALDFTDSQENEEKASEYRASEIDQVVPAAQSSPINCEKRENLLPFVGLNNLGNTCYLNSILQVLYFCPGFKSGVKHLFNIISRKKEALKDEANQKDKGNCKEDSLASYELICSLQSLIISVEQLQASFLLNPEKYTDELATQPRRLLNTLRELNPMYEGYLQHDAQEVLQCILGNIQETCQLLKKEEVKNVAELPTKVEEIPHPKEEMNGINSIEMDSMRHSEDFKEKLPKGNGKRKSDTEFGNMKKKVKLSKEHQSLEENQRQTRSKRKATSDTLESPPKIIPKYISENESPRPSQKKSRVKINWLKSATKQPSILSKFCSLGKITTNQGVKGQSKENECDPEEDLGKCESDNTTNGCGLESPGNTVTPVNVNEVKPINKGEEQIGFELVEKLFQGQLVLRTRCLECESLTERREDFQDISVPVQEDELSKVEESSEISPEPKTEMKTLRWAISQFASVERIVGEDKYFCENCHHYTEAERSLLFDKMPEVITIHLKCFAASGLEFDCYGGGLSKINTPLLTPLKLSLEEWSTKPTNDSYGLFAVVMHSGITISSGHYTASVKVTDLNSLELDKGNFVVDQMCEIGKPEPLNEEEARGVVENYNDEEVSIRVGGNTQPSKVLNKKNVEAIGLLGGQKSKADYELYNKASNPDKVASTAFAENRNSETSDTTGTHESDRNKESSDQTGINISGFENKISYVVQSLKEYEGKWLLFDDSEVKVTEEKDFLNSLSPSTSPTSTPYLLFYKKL
Method in brief: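 Kinetic fluorescence assay: 1nM USP1/UAF1, 15 min compound preincubation, then 150nM Ub-Rho; 480/540 nm.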

[3] = biological target: Estrogen receptor (Homo sapiens) (UniProt P03372); test: qHTS assay for small molecule antagonists of estrogen receptor alpha signaling (AID 588513; active means well fitted curve in the direction sought with a large enough effect in the signal ratio, with a control signal flat, not every such curve was filed as active; the % refers to the signal ratio; further: on the % scale 0 is the no-effect control and ±100 the full control effect)
Estrogen receptor (Homo sapiens), sequence (P03372 whole entry, looked up): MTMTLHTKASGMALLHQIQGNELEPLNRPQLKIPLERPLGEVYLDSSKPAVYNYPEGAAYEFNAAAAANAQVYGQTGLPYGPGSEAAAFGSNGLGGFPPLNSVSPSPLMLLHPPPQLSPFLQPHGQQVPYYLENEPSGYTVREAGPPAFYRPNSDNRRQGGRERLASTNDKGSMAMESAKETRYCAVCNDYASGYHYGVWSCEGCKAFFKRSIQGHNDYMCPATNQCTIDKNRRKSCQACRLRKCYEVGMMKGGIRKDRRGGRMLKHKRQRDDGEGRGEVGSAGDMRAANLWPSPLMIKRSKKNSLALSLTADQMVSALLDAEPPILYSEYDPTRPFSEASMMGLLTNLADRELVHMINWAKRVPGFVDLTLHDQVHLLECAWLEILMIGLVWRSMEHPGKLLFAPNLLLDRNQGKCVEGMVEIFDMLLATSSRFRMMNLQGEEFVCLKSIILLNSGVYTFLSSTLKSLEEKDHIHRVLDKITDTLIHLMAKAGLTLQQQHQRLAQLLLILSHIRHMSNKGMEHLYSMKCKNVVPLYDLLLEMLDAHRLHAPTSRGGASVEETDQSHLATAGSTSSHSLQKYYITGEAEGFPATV
Method in brief: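 Cells were plated at 5000/well and incubated 4 h at 37 C. Compounds were added as 1:2 dilution series, duplicates. 17-beta-estradiol (0.5nM final) was added for 18 h before CCF4 detection.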

[4] = biological target: Peroxisome proliferator-activated receptor gamma (Homo sapiens) (UniProt P37231); test: qHTS assay for small molecule agonists of peroxisome proliferator-activated receptor gamma signaling (AID 588536; active means well fitted curve in the direction sought with a large enough effect in the signal ratio, with a control signal flat, not every such curve was filed as active; the % refers to the signal ratio;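 further: 0% = DMSO basal wells and 100% = rosiglitazone at 2 µM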)
Peroxisome proliferator-activated receptor gamma (Homo sapiens), sequence (P37231 whole entry, looked up): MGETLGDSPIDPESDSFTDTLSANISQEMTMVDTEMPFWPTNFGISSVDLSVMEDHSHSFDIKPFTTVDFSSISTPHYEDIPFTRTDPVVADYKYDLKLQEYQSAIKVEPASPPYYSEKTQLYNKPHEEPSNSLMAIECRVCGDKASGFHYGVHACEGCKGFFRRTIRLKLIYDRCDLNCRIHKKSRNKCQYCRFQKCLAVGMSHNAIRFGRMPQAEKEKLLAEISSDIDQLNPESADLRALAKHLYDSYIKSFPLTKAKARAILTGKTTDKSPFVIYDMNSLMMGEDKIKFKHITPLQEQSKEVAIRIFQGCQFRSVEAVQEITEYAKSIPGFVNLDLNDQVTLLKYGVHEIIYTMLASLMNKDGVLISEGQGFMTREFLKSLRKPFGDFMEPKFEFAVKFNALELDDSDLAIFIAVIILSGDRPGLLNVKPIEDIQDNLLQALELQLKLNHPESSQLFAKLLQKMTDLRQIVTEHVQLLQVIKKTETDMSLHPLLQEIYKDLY
Method in brief: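 Beta-lactamase reporter read-out: CCF4 fluorescence (ex 405, em 460/530 nm) after 2 h at RT. HEK293 GeneBLAzer cells were treated for 16 h at 37 C. Hill fits gave EC50 and efficacy versus 2 uM rosiglitazone (100%) and DMSO (0%).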

[5] = biological target: Peroxisome proliferator-activated receptor gamma (Homo sapiens) (UniProt P37231); test: qHTS assay for small molecule antagonists of peroxisome proliferator-activated receptor gamma signaling (AID 588537; active means well fitted inhibition curve with a large enough effect in the signal ratio, with a control signal flat, not every such curve was filed as active; the % refers to the signal ratio;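 further: reporter cells co-stimulated with 50 nM rosiglitazone agonist during compound treatment; % of control where 0% means no effect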)
Method in brief: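 Compounds are tested as concentration series for inhibition of rosiglitazone-driven (50 nM) reporter expression in GeneBLAzer PPAR-gamma-UAS-bla HEK293 cells. After 16 h at 37 C, CCF4 substrate is added for 2 h at room temperature and blue/green fluorescence is measured.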

[6] = biological target: Vitamin D3 receptor (Homo sapiens) (UniProt P11473); test: qHTS assay for small molecule antagonists of vitamin D receptor signaling (AID 588541);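 further: receptor activated by calcitriol during compound treatment; on the % scale 0 is the no-effect control and ±100 the full control effect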
Vitamin D3 receptor (Homo sapiens), sequence (P11473 whole entry, looked up): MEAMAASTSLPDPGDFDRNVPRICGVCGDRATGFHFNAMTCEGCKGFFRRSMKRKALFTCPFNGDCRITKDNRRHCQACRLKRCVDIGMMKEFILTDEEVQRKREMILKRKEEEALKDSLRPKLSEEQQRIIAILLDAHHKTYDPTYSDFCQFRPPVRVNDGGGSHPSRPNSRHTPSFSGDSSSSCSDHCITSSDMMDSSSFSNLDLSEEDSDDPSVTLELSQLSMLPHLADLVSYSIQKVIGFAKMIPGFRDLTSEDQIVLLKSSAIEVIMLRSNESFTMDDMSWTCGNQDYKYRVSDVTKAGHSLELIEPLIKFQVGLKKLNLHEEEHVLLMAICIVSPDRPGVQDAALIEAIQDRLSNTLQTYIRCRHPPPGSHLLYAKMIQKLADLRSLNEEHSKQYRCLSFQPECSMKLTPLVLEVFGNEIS
Method in brief: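 VDR-UAS-bla HEK293T cells (2000/well, 2% charcoal-stripped FBS) were treated with titrated compounds plus 1-alpha,25-dihydroxyvitamin D3 (50 nM or 3 nM final) for 16 h at 37 C. CCF4 beta-lactamase fluorescence was read; Hill fits gave IC50.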

[7] = qHTS assay for small molecule antagonists of retinoid X receptor alpha signaling (AID 588546; active means well fitted inhibition curve with a large enough effect in the signal ratio, with a control signal flat, not every such curve was filed as active; the % refers to the signal ratio; further: potency means the concentration at half of the fitted maximal effect); conditions: HEK293T RXRa-UAS-bla, beta-lactamase ratio, antagonist mode; measured here: W530 green channel, cytotoxicity proxy
Method in brief: (§1)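 Beta-lactamase reporter inhibition, read as CCF4 fluorescence ratio (ex 405, em 460/530 nm) after 2 h at RT. HEK293T UAS-bla cells, 2500/well, were stimulated with 9-cis-RA at 500 or 100 nM final alongside test compound for 18 h at 37 C.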

[8] = biological target: Retinoic acid receptor RXR-alpha (Homo sapiens) (UniProt P19793); test: as above; conditions: HEK293T RXRa-UAS-bla, beta-lactamase ratio, antagonist mode
Retinoic acid receptor RXR-alpha (Homo sapiens), sequence (P19793 whole entry, looked up): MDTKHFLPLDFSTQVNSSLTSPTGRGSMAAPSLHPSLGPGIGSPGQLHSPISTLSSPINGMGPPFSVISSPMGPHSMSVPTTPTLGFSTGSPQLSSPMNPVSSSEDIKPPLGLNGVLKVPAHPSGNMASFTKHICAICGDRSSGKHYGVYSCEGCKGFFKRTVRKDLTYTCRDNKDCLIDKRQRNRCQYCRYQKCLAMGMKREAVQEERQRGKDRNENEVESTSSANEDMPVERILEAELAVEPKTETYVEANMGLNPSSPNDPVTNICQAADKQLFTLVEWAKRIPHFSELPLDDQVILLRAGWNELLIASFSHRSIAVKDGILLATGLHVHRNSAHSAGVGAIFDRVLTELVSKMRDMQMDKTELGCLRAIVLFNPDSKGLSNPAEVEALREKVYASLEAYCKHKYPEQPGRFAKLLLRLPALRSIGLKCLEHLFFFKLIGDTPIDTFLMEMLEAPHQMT
Method in brief: as §1

[9] = biological target: Thyroid hormone receptor beta (Homo sapiens) (UniProt P10828); test: qHTS assay for small molecule antagonists of thyroid hormone receptor beta signaling (AID 588547; active means well fitted inhibition curve with a large enough effect in the signal ratio, with a control signal flat, not every such curve was filed as active; the % refers to the signal ratio;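 further: cells stimulated with 0.4 nM T3 agonist during compound exposure; on the % scale 0 is the no-effect control and ±100 the full control effect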); conditions: TR-UAS-bla HEK293, beta-lactamase ratio, antagonist mode, 18 h
Thyroid hormone receptor beta (Homo sapiens), sequence (P10828 whole entry, looked up): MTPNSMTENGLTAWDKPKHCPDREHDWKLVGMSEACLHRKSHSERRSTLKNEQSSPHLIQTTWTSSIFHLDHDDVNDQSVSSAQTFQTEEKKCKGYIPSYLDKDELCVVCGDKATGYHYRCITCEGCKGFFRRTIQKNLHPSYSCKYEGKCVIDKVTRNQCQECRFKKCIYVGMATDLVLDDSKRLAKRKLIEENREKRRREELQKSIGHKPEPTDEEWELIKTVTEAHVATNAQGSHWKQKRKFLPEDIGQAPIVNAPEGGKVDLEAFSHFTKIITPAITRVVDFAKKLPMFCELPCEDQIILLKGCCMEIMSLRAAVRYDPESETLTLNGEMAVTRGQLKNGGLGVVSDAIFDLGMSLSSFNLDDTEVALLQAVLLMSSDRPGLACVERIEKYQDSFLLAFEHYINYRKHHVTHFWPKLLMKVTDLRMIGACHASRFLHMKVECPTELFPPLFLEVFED
Method in brief: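 TR-UAS-bla GripTite HEK293 cells in 2% charcoal/dextran FBS medium were preincubated 4 h at 37 C, given compound (0.59 nM to 92 uM) plus 0.4 nM T3 (final) for 18 h, then CCF4 for 2 h at RT; Hill fit gave IC50.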

[10] = qHTS assay for small molecule agonists of the antioxidant response element (ARE) signaling pathway (AID 651741; active means well fitted activation curve with a large enough effect in the signal ratio; the % refers to the signal ratio; further: potency means the concentration at half of the fitted maximal effect)
Method in brief: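 Reporter: beta-lactamase under ARE, stably in HepG2. Exposure: 16 h, 37 C, compounds delivered in DMSO by pin tool after 5 h cell preincubation. Readout: FRET substrate fluorescence after 2 h at RT.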

[11] = qHTS assay for small molecule disruptors of the mitochondrial membrane potential - 1 hr assay (AID 651754); further: potency means the concentration at half of the fitted maximal effect; nearly all actives have a fitted effect of over 35% in size
Method in brief: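 Loss of mitochondrial potential shifts the cationic dye from red mitochondrial aggregates to green cytoplasmic monomers. Cells (HepG2) are treated with compound for 1 hr before a 30 min dye incubation at 37C.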

[12] = qHTS assay to identify small molecules that stimulate interleukin-8 (IL-8) secretion (AID 651758; active means well fitted activation curve with a large enough effect in the signal ratio; the % refers to the signal ratio; further: 0% is about no effect)
Method in brief: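 Quantitative HTS in THP-1 monocytic cells at 2000 cells per well, with 16 hrs compound incubation at 37 C. IL-8 in the medium was then quantified by HTRF immunoassay, read after 1-3 hrs at room temperature.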

[13] = biological target: Arylsulfatase A (Homo sapiens) (UniProt P15289); test: qHTS screen for enhancers of Arylsulfatase A (ASA1): LOPAC Validation Assay (AID 720538; active means well fitted curve in the direction sought with a large enough effect; an effect the other way counts as inactive or inconclusive; further: 0% is about no effect)
Arylsulfatase A (Homo sapiens), sequence (P15289 whole entry, looked up): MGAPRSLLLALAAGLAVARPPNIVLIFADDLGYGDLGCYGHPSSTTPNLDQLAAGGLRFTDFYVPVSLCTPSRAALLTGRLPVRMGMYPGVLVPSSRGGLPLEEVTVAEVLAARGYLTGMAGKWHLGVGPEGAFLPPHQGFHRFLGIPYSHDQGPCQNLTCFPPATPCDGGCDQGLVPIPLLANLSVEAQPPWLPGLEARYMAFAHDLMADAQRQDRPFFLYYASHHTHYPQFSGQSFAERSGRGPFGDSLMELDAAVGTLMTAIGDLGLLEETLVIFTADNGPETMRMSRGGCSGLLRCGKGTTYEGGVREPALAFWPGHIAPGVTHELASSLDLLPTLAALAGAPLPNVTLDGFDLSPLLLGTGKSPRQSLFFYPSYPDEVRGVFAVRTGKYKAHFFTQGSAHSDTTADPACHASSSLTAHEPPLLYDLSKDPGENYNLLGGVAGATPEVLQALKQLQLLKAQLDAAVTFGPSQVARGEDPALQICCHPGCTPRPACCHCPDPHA
Method in brief: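 First, ASA-I179S fibroblasts from an MLD patient adhered for 6 hrs. Next, compounds were added for 48h. Then pNCS substrate (0.5mM final) with lysis buffer reacted 14h at room temperature before NaOH stop and fluorescence measurement.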

[14] = qHTS profiling of the MIPE4 collection as inhibitors of Plasmodium falciparum (3D7) proliferation (AID 743344; call rule not given here;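 further: scaled between DMSO vehicle wells and 0.29 µM artemisinin as full inhibition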); conditions: P. falciparum 3D7 in erythrocytes, SYBR Green DNA fluorescence, 72 h; at 28.5 µM (top of the series) unless noted
Method in brief: (§2)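 Parasite DNA was quantified by SYBR Green I fluorescence (ex 485, em 535 nm) after overnight lysis in saponin/Triton buffer at room temperature. Cultures at 0.3% parasitemia and 2.5% hematocrit were first exposed to compound for 72 h at 37 C; signals were normalised to artemisinin (0.29 uM) and vehicle wells.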

[15] = qHTS profiling of the MIPE4 collection as inhibitors of Plasmodium falciparum (DD2) proliferation (AID 743345; call rule not given here); conditions: P. falciparum Dd2 in erythrocytes, SYBR Green DNA, 72 h; at 28.5 µM (top of the series) unless noted
Method in brief: as §2

[16] = qHTS profiling of the MIPE4 collection as inhibitors of Plasmodium falciparum (DD2) proliferation (Rep 2) (AID 743346; call rule not given here); conditions: P. falciparum Dd2 in erythrocytes, SYBR Green DNA, 72 h; at 28.5 µM (top of the series) unless noted
Method in brief: as §2

[17] = qHTS profiling of the MIPE4 collection as inhibitors of Plasmodium falciparum (HB3) proliferation (AID 743347; call rule not given here;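 further: plate controls were DMSO vehicle wells for no effect and artemisinin wells for full effect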); conditions: P. falciparum HB3 in erythrocytes, SYBR Green DNA, 72 h; at 28.5 µM (top of the series) unless noted
Method in brief: as §2

[18] = qHTS for Inhibitors of the Functional Ribonucleoprotein Complex (vRNP) of Lassa (LASV) Arenavirus: LASV Primary Screen - GLuc reporter signal (AID 1347082; calls by dose curve; tested in HEK293 reporter line; further: on the % scale 0 is the no-effect control and ±100 the full control effect; nearly all actives have a fitted effect of over 60% in size)
[19] = qHTS for Inhibitors of the Functional Ribonucleoprotein Complex (vRNP) of Lassa (LASV) Arenavirus: Viability assay - alamar blue signal for LASV Primary Screen (AID 1347083; calls by dose curve; tested in HEK293 reporter line; further: on the % scale 0 is the no-effect control and ±100 the full control effect; nearly all actives have a fitted effect of over 80% in size)
[20] = qHTS for Inhibitors of the Functional Ribonucleoprotein Complex (vRNP) of Lymphocytic Choriomeningitis Arenaviruses (LCMV): Viability assay - alamar blue signal for LCMV Primary Screen (AID 1347085; calls by dose curve; tested in HEK293 reporter line; further: on the % scale 0 is the no-effect control and ±100 the full control effect; nearly all actives have a fitted effect of over 80% in size)
[21] = biological target: Nucleoprotein (Lymphocytic choriomeningitis virus (strain Armstrong)) (UniProt P09992); test: qHTS for Inhibitors of the Functional Ribonucleoprotein Complex (vRNP) of Lymphocytic Choriomeningitis Arenaviruses (LCMV): LCMV Primary Screen - GLuc reporter signal (AID 1347086); further: on the % scale 0 is the no-effect control and ±100 the full control effect; nearly all actives have a fitted effect of over 70% in size
Nucleoprotein (Lymphocytic choriomeningitis virus (strain Armstrong)), sequence (P09992 whole entry, looked up): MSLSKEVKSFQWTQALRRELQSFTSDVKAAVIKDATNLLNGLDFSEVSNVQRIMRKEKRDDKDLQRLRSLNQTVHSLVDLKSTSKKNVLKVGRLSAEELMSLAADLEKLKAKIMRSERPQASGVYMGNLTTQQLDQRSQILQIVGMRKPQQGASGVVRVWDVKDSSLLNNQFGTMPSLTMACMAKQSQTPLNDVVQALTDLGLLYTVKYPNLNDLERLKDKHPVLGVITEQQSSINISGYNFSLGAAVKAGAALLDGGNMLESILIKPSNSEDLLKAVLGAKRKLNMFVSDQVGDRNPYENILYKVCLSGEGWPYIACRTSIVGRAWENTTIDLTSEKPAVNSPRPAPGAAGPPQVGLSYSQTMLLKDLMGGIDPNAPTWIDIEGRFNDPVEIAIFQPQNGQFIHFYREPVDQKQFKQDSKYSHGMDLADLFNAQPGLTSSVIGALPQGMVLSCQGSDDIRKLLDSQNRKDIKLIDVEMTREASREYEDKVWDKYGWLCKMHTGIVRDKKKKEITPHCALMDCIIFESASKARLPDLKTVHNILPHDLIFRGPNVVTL

[22] = Primary qHTS for Huh7 cytotoxicity: counterscreen for inhibitors of MERS-S pseudotyped particle cell entry (AID 1479147); conditions: outcome: dose series up to 57.1 µM unless noted; further: on the % scale 0 is the no-effect control and ±100 the full control effect
[23] = Primary qHTS for Vero E6 cytotoxicity: counterscreen for inhibitors of SARS-S pseudo-typed particle cell entry (AID 1479150); conditions: outcome: dose series up to 57.1 µM unless noted
[24] = VSVG counterscreen qHTS to identify inhibitors of SARS-CoV-2 cell entry (AID 1645847); further: potency means the concentration at half of the fitted maximal effect; nearly all actives have a fitted effect of over 65% in size
Method in brief: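 Counterscreen using VSV-G (not spike) pseudotyped MLV particles on ACE2-expressing Expi293F cells after 1 h compound preincubation; infection ran 48 h at 37 °C. Data normalized to VSV-G PP and bald-PP wells.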

CC(=O)[C@H]1CC[C@H]2[C@@H]3CCC4=CC(=O)CC[C@]4(C)[C@H]3CC[C@]12C
active: Potency [8] 35.5 µM | Potency [10] 37.6 µM | Potency [11] 11.9 µM | Potency [24] 17.1 µM
31%: growth, % of control [17]
inactive: outcome [1] | Potency [2] | Potency [3] | outcome [4] | Potency [5] | outcome [6] | activity change % (negative = inhibition) [9] -26.1% | Potency [12] | Potency [13] | Potency [18] | Potency [19] | Potency [20] | Potency [21] | outcome [22] | outcome [23]
1.42%: max response [7]
30.4%: parasite growth, % of control (lower = inhibition) [16]
85%: parasite growth remaining, % of DMSO control (lower = more inhibition) [15]
38.5%: parasite growth, % of DMSO control [14]
